Results filed as inconclusive are left out. Activity calls are given as the source filed them. How the source made its calls: active means hit-call score of the fitted dose curve at least 0.9, where 1 is the maximum; inconclusive means response in the unintended direction; inactive means score below 0.9.
How the values were obtained:
[1] = Tanguay_ZF_120hpf_AXIS_legacy: (Legacy) Oregon State University Tanguay Lab 120 Hour Post-fertilization zebrafish Assay for Body Axis Malformation (AID 2283635);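 on AC50: potency for an increased fraction of larvae scored with body axis malformation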
Procedure, shortened: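 Each dechorionated embryo was exposed alone from 6 hpf, with DMSO at 0.64% (vol/vol) and trimethyltin chloride 5 uM as positive control. Axis malformation was recorded at 120 hpf unless the embryo had died.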

[2] = Tanguay_ZF_120hpf_EYE_legacy: (Legacy) Oregon State University Tanguay Lab 120 Hour Post-fertilization zebrafish Assay for Eye Malformation (AID 2283636);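 further: binary presence or absence of eye malformation scored by brightfield in 120 hpf larvae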
Procedure, shortened: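 Dechorionated wild-type Tropical 5D zebrafish embryos were exposed statically from 6 hpf, one per well, to 120 hpf at 28C in sealed, foil-covered plates with 0.64% DMSO. Eye malformation was scored present/absent by brightfield microscopy against DMSO controls.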

[3] = Tanguay_ZF_120hpf_SNOU_legacy: (Legacy) Oregon State University Tanguay Lab 120 Hour Post-fertilization zebrafish Assay for Snout Malformation (AID 2283637)
Procedure, shortened: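 Tropical 5D wild-type zebrafish embryos, dechorionated with pronase at 4 hpf, were exposed singly from 6 hpf to 120 hpf statically at 28C in 0.64% DMSO. Snout malformation was scored present/absent by brightfield microscopy, fitted against DMSO.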

[4] = Tanguay_ZF_120hpf_JAW_legacy: (Legacy) Oregon State University Tanguay Lab 120 Hour Post-fertilization zebrafish Assay for Jaw Malformation (AID 2283638);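 on AC50: active means more embryos with jaw malformation than DMSO controls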
Procedure, shortened: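 Wild-type 5D embryos, chorion removed at 4 hpf, dosed singly from 6 hpf; 28C static, sealed, foil-covered, to 120 hpf. Endpoint: jaw defect yes/no (brightfield); mortality excludes scoring.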

[5] = Tanguay_ZF_120hpf_OTIC_legacy: (Legacy) Oregon State University Tanguay Lab 120 Hour Post-fertilization zebrafish Assay for Otic Vesicle Malformation (AID 2283639)
Procedure, shortened: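 Tropical 5D wild-type zebrafish embryos statically exposed in 0.64% DMSO at 28C until 120 hpf; 5uM trimethyltin chloride as positive control. Otic vesicle malformation scored present/absent by brightfield; dead embryos not scored; gain fitted versus DMSO.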

[6] = Tanguay_ZF_120hpf_BRAI_legacy: (Legacy) Oregon State University Tanguay Lab 120 Hour Post-fertilization zebrafish Assay for Brain Malformation (AID 2283641)
Procedure, shortened: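 Static exposure of staged wild-type embryos until 120 hpf, kept at 28C with light excluded and final DMSO of 0.64% (vol/vol). Presence or absence of brain malformation was noted under brightfield; mortality precluded scoring.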

[7] = Tanguay_ZF_120hpf_SOMI_legacy: (Legacy) Oregon State University Tanguay Lab 120 Hour Post-fertilization zebrafish Assay for Somite Malformation (AID 2283647)
Procedure, shortened: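 Somitogenesis defects are recorded as binary calls in whole larvae at 120 hpf after continuous static chemical exposure starting at 6 hpf in dechorionated 5D embryos. DMSO serves as negative control and baseline.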

[8] = Tanguay_ZF_120hpf_PFIN_legacy: (Legacy) Oregon State University Tanguay Lab 120 Hour Post-fertilization zebrafish Assay for Pectoral Fin Malformation (AID 2283648);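 further: each larva judged yes or no for fin defect by brightfield with dead larvae skipped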
Procedure, shortened: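 Tropical 5D wild-type embryos, dechorionated with pronase at 4 hpf, were placed singly in wells at 6 hpf and statically exposed until 120 hpf at 28C, sealed and dark, with 0.64% (vol/vol) final DMSO; pectoral fin malformation scored present/absent.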

[9] = Tanguay_ZF_120hpf_CFIN_legacy: (Legacy) Oregon State University Tanguay Lab 120 Hour Post-fertilization zebrafish Assay for Caudal Fin Malformation (AID 2283649)
Procedure, shortened: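 Single dechorionated 5D wild-type embryos are dosed at 6 hpf (final DMSO 0.64%) and held statically at 28C. Caudal fin malformation is recorded as present or absent at 120 hpf under brightfield, excluding dead embryos.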

[10] = Tanguay_ZF_120hpf_PIG_legacy: (Legacy) Oregon State University Tanguay Lab 120 Hour Post-fertilization zebrafish Assay for Pigmentation Malformation (AID 2283650)
Procedure, shortened: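 Tropical 5D wild-type zebrafish embryos, dechorionated with pronase at 4 hpf, were exposed singly from 6 hpf to 120 hpf statically at 28C in sealed, dark plates with 0.64% DMSO; pigmentation scored present/absent by brightfield microscopy, fitted against DMSO.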

[11] = Tanguay_ZF_120hpf_CIRC_legacy: (Legacy) Oregon State University Tanguay Lab 120 Hour Post-fertilization zebrafish Assay for Circulatory Malformation (AID 2283651)
Procedure, shortened: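 Dechorionated wild-type 5D zebrafish embryos, one per well, statically exposed from 6 to 120 hpf at 28C with 0.64% DMSO; circulatory malformation scored present/absent by brightfield microscopy at 120 hpf, dead embryos excluded.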

[12] = Tanguay_ZF_120hpf_SWIM_legacy: (Legacy) Oregon State University Tanguay Lab 120 Hour Post-fertilization zebrafish Assay for Swim Bladder Malformation (AID 2283654);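 further: swim bladder malformation in each larva scored yes or no under brightfield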
Procedure, shortened: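 Dechorionated Tropical 5D wild-type embryos, placed singly from 6 hpf, were statically exposed at 28C to 120 hpf with 0.64% DMSO final; swim bladder malformation was scored present/absent by brightfield microscopy, gain of signal relative to DMSO controls.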

[13] = Tanguay_ZF_120hpf_TRUN_legacy: (Legacy) Oregon State University Tanguay Lab 120 Hour Post-fertilization zebrafish Assay for Truncated Body (AID 2283655)
Procedure, shortened: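 Single dechorionated zebrafish embryos received test chemical from 6 hpf in 0.64% DMSO, kept at 28C. At 120 hpf, brightfield inspection noted any truncated body.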

[14] = Tanguay_ZF_120hpf_NC_legacy: (Legacy) Oregon State University Tanguay Lab 120 Hour Post-fertilization zebrafish Assay for Notochord and Tail Malformation (AID 2283656)
Procedure, shortened: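 Dechorionated Tropical 5D wild-type zebrafish embryos, one per well from 6 hpf, statically exposed to 120 hpf at 28C in 0.64% DMSO final. Notochord distortion scored present/absent by brightfield; dead embryos excluded.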

[15] = tested on: Thyroperoxidase (TPO), gene 54314; experiment: CCTE_Simmons_AUR_rTPO: CCTE's Amplex UltraRed Assay for Thyroperoxidase (TPO) Inhibition, Simmons Lab (AID 2283662);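 further: potency for loss of signal meaning inhibition of peroxidase activity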
Procedure, shortened: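 Rat thyroid microsomes (5 ug protein) with 25 uM Amplex UltraRed and 300 uM H2O2 in 200 mM phosphate buffer, 30 min at 37C in dark; fluorescence 544/590 nm. Eight concentrations, 5 nM–87.5 uM final, 0.5% DMSO, triplicate biological replicates.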

[16] = Tanguay_ZF_120hpf_PE_legacy: (Legacy) Oregon State University Tanguay Lab 120 Hour Post-fertilization zebrafish Assay for Pericardial Edema (AID 2283640)
Procedure, shortened: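 Zebrafish larvae are exposed from early development to 120 hpf at 28C, with 0.64% DMSO final. Each surviving larva receives a yes/no pericardial edema call by brightfield imaging, analysed relative to the DMSO baseline.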

Measured: AC50

CCC(C)(C)C(=O)O[C@H]1C[C@@H](C)C=C2C=C[C@H](C)[C@H](CC[C@@H]3C[C@@H](O)CC(=O)O3)[C@H]21
active: [1] 0.671 µM | [2] 0.737 µM | [3] 0.796 µM | [4] 0.766 µM | [5] 0.747 µM | [6] 0.645 µM | [8] 0.652 µM | [10] 0.666 µM | [15] 43.8 µM
inactive: [7] | [9] | [11] | [12] | [13] | [14]

CN(C)c1ccc(Cc2ccc(N(C)C)cc2)cc1
active: [15] 12 µM
not listed: [5] | [14]
inactive: all other assays above

CC[C@H]1OC(=O)[C@H](C)[C@@H](O[C@H]2C[C@@](C)(OC)[C@@H](O)[C@H](C)O2)[C@H](C)[C@@H](O[C@@H]2O[C@H](C)C[C@H](N(C)C)[C@H]2O)[C@](C)(O)C[C@@H](C)C(=O)[C@H](C)[C@@H](O)[C@]1(C)O
not listed: [12] | [15] | [16]
inactive: all other assays above

O=C(NS(=O)(=O)/C=C/c1ccccc1)c1ccc(F)cc1Cl
not listed: [7] | [8] | [11] | [12] | [15] | [16]
inactive: all other assays above

C[C@](N)(Cc1ccc(O)c(O)c1)C(=O)O
active: [15] 0.696 µM
not listed: [16]
inactive: all other assays above

C=CCCCCCCCCC(=O)O
not listed: [5] | [15]
inactive: all other assays above

CC(=O)OC[C@H]1O[C@@](COC(C)=O)(O[C@H]2O[C@H](COC(C)=O)[C@@H](OC(C)=O)[C@H](OC(C)=O)[C@H]2OC(C)=O)[C@@H](OC(C)=O)[C@@H]1OC(C)=O
not listed: [12] | [15] | [16]
inactive: all other assays above

Oc1ccc2c(c1)-c1ccccc1C2
active: [1] 35.5 µM | [2] 48 µM | [3] 39.3 µM | [4] 37.7 µM | [7] 49.1 µM | [8] 36 µM | [9] 35.1 µM | [10] 41 µM | [15] 10.6 µM
inactive: [5] | [6] | [11] | [12] | [13] | [14]

Cc1ccc(S(=O)(=O)O)cc1C
not listed: [10] | [15] | [16]
inactive: all other assays above

From PubChem BioAssay (EPA / NIEHS)
